Experimental data: PubChem BioAssay (NCATS)
Inconclusive results are not listed. Active and inactive are the calls of the source. Unless noted, the call rests on the fitted dose curve; in most records, active means well fitted curve in the direction sought with a large enough effect; inconclusive means small, poorly fitted or top-dose-only effect, or another doubt; inactive means no such curve, though single readings can be large; an effect the other way counts as inactive or inconclusive.

Legend:
[1] = biological target: Estrogen receptor (Homo sapiens) (UniProt P03372); experiment: qHTS assay for small molecule agonists of estrogen receptor alpha signaling (AID 588514; calls by dose curve;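 further: 0% = vehicle only and 100% = reference agonist; nearly all actives have a fitted effect of over 70% in size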)
Procedure, shortened: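 Cells were plated at 5000/well, incubated 4 hrs at 37 C, dosed with compound titration series, incubated 18 hrs at 37 C, loaded with CCF4 dye for 2 hrs at RT, then fluorescence was read.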

[2] = biological target: Thyroid hormone receptor beta (Homo sapiens) (UniProt P10828); experiment: qHTS assay for small molecule agonists of thyroid hormone receptor beta signaling (AID 588545; calls by dose curve;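 further: 0% = DMSO only and 100% = 10 nM T3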)
Procedure, shortened: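 TR-UAS-bla-GripTite HEK 293 cells in medium with 2% charcoal/dextran FBS, 0.1 mM NEAA and 1 mM sodium pyruvate were treated with titrated compounds for 18 hrs at 37 C. Beta-lactamase reporter was read with CCF4 dye (ex 405, em 460/530 nm); EC50 from Hill fits.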

[3] = qHTS assay for small molecule antagonists of retinoid X receptor alpha signaling (AID 588546; active means well fitted inhibition curve with a large enough effect in the signal ratio, with a control signal flat, not every such curve was filed as active; the % refers to the signal ratio;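 further: cells stimulated with 9-cis-retinoic acid as agonist; on the % scale 0 is the no-effect control and ±100 the full control effect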); conditions: HEK293T RXRa-UAS-bla, beta-lactamase ratio, antagonist mode; measured here: W530 green channel, cytotoxicity proxy
Procedure, shortened: (§1)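 Beta-lactamase reporter inhibition, read as CCF4 fluorescence ratio (ex 405, em 460/530 nm) after 2 h at RT. HEK293T UAS-bla cells, 2500/well, were stimulated with 9-cis-RA at 500 or 100 nM final alongside test compound for 18 h at 37 C.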

[4] = biological target: Retinoic acid receptor RXR-alpha (Homo sapiens) (UniProt P19793); experiment: as above; conditions: HEK293T RXRa-UAS-bla, beta-lactamase ratio, antagonist mode
Procedure, shortened: as §1

[5] = biological target: Thyroid hormone receptor beta (Homo sapiens) (UniProt P10828); experiment: qHTS assay for small molecule antagonists of thyroid hormone receptor beta signaling (AID 588547; active means well fitted inhibition curve with a large enough effect in the signal ratio, with a control signal flat, not every such curve was filed as active; the % refers to the signal ratio;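 further: cells stimulated with 0.4 nM T3 agonist during compound exposure; series mostly up to about 77 µM; on the % scale 0 is the no-effect control and ±100 the full control effect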); conditions: TR-UAS-bla HEK293, beta-lactamase ratio, antagonist mode, 18 h
Procedure, shortened: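 TR-UAS-bla GripTite HEK293 cells in 2% charcoal/dextran FBS medium; compounds 0.59 nM to 92 uM with T3 at 0.4nM final, 18 h at 37 C. Beta-lactamase read by CCF4 fluorescence (460/530 nm); Hill fits gave IC50 and efficacy.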

[6] = qHTS assay for small molecule activators of the p53 signaling pathway (AID 651743; active means well fitted activation curve with a large enough effect in the signal ratio, not every such curve was filed as active; the % refers to the signal ratio; further: series mostly up to about 92 µM; % of control where 0% means no effect); conditions: HCT-116 p53RE-bla, beta-lactamase FRET ratio, 16 h; activation: stronger effect = higher value
Procedure, shortened: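 p53RE-bla HCT-116 cells carrying a beta-lactamase reporter under p53 response elements were exposed to compounds for 16 hours at 37 C. Reporter activity read as fluorescence after 2 hours at room temperature with LiveBLAzer B/G FRET substrate.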

[7] = qHTS assay for environmental chemicals that activate the Aryl hydrocarbon Receptor (AhR) signaling pathway (AID 651777); conditions: 1A2-DRE human hepatoma cells, luciferase, 24 h; activation: stronger effect = higher value; further: % of control where 0% means no effect; nearly all actives have a fitted effect of over 15% in size
Procedure, shortened: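 Stable CYP1A2 promoter/DRE-luciferase human hepatoma line treated 24 hr; One-Glo luminescence, 30 min RT.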

[8] = biological target: Peroxisome proliferator-activated receptor alpha (Homo sapiens) (UniProt Q07869); experiment: qHTS assay for small molecule agonists of the peroxisome proliferator-activated receptor alpha (PPARalpha) signaling pathway (AID 651778); conditions: PathHunter PPARalpha complementation, chemiluminescence, 6 h; max response: stronger effect = higher value; further: % of control where 0% means no effect
Procedure, shortened: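 Enzyme-fragment complementation assay in which ligand-bound PPARalpha translocates and forms an active enzyme that generates chemiluminescence. Cells were plated overnight, exposed to compound for 6 hr at 37 C, and then given detection reagent for 60 min at room temperature.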

[9] = qHTS assay for small molecule agonists of the antioxidant response element (ARE) signaling pathway measured by Nrf2-dependant transcriptional activity - cell viability counter screen (AID 720653; active means well fitted curve in the direction sought with a large enough effect in the repeat runs; an effect the other way counts as inactive or inconclusive; further: on the % scale 0 is the no-effect control and ±100 the full control effect); conditions: ARE-bla HepG2 viability, CellTiter-Glo ATP luminescence, 16 h; max response: stronger effect = lower value
Procedure, shortened: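 ARE-bla HepG2 cells treated with compounds for 16 h at 37C; this counter screen measures viability as intracellular ATP by CellTiter-Glo luminescence after 30 min at room temperature.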

[10] = qHTS assay for cell viability of HEK293 cells (AID 743288); conditions: ATP luminescence (CellTiter-Glo), 18 h; max response: stronger effect = lower value; further: on the % scale 0 is the no-effect control and ±100 the full control effect; nearly all actives have a fitted effect of over 50% in size
Procedure, shortened: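 The Tox21 protocol used parental HEK293 cells treated for 18 h at 37 C with compounds delivered by pintool; ATP-coupled luminescence after 30 min at room temperature gave viability.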

[11] = qHTS assay for cell viability of the p53RE-bla HCT-116 cell line (AID 743292); further: on the % scale 0 is the no-effect control and ±100 the full control effect; nearly all actives have a fitted effect of over 55% in size
Procedure, shortened: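 Readout: CellTiter-Glo luminescence after 30 min RT. Treatment: compounds in DMSO, 16 h, 37 C. Cells: CellSensor p53RE-bla HCT-116, 4,000/well, preincubated 5 h.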

[12] = biological target: Nuclear receptor subfamily 1 group I member 2 (Rattus norvegicus) (UniProt Q9R1A7); experiment: qHTS assay for small molecule activators of the rat pregnane X receptor (rPXR) signaling pathway (AID 651751; call rule not given here; further: 0% is about no effect); conditions: rPXR reporter cells, luciferase (One-Glo), 24 h
[13] = qHTS assay for small molecule activators of the human pregnane X receptor (PXR) signaling pathway (AID 720659; call rule not given here; further: 0% is about no effect)
[14] = qHTS assay for small molecule agonists of retinoid X receptor alpha signaling (AID 588544; calls by dose curve;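 on activation: 0% = DMSO basal wells and 100% = reference agonist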); conditions: HEK293T RXRa-UAS-bla, beta-lactamase reporter, 18 h; 530 nm emission
[15] = biological target: Retinoic acid receptor RXR-alpha (Homo sapiens) (UniProt P19793); experiment: as above
[16] = qHTS assay for small molecule agonists of the antioxidant response element (ARE) signaling pathway measured by Nrf2-dependant transcriptional activity (AID 720636; active means well fitted curve in the direction sought with a large enough effect in the repeat runs; an effect the other way counts as inactive or inconclusive;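 further: HepG2 cells with an ARE-driven luciferase reporter; % of control where 0% means no effect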)
Procedure, shortened: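 Reporter gene assay, HepG2 ARE-luc: 16 hr compound, 37 C, 5% CO2; read-out luciferase luminescence.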

[17] = biological target: Peroxisome proliferator-activated receptor gamma (Homo sapiens) (UniProt P37231); experiment: qHTS assay for small molecule agonists of peroxisome proliferator-activated receptor gamma signaling (AID 588536; active means well fitted curve in the direction sought with a large enough effect in the signal ratio, with a control signal flat, not every such curve was filed as active; the % refers to the signal ratio;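 further: 0% = DMSO basal wells and 100% = rosiglitazone at 2 µM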)
Procedure, shortened: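 PPAR-gamma-UAS-bla HEK293 cells in medium with 1% charcoal/dextran-treated FBS were exposed to compounds for 16 h at 37 C. Beta-lactamase activity was read with CCF4 substrate (405 nm excitation, 460/530 nm emission).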

[18] = biological target: Peroxisome proliferator-activated receptor gamma (Homo sapiens) (UniProt P37231); experiment: qHTS assay for small molecule antagonists of peroxisome proliferator-activated receptor gamma signaling (AID 588537; active means well fitted inhibition curve with a large enough effect in the signal ratio, with a control signal flat, not every such curve was filed as active; the % refers to the signal ratio;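 further: reporter cells co-stimulated with 50 nM rosiglitazone agonist during compound treatment; % of control where 0% means no effect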)
Procedure, shortened: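 PPARγ-UAS-bla HEK293 cells (3000/well) in 1% charcoal/dextran-stripped FBS are treated with compound, then stimulated with 50 nM rosiglitazone for 16 h at 37 °C. Read-out is CCF4 β-lactamase fluorescence after 2 h at RT. IC50 comes from Hill fits normalised to rosiglitazone and DMSO.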

[19] = biological target: Vitamin D3 receptor (Homo sapiens) (UniProt P11473); experiment: qHTS assay for small molecule agonists of vitamin D receptor signaling (AID 588543; calls by dose curve;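 further: 0% = DMSO basal and 100% = reference agonist control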)
Procedure, shortened: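 qHTS in agonist mode: compound titrations stimulate a VDR-driven β-lactamase reporter in HEK293T cells over 16 h at 37 °C. Response normalized to 50 nM 1α,25-dihydroxyvitamin D3 = 100%, DMSO = 0%; Hill fitting gives EC50 and maximal response.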

[20] = qHTS assay for small molecule antagonists of peroxisome proliferator-activated receptor delta signaling (AID 588535); conditions: HEK293T PPARd-UAS-bla, beta-lactamase FRET ratio, 18 h; 460 nm channel;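 further: cells co-treated with a PPAR-delta agonist as stimulator during compound exposure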
Procedure, shortened: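 Antagonist-mode beta-lactamase reporter (GeneBLAzer PPAR-delta-UAS-bla) in HEK293T cells, 2% charcoal/dextran FBS, 4000 cells/well. Compound titrations, 18 h at 37 C; CCF4 ratio read, IC50 and efficacy from Hill fits.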

Chain of Peroxisome proliferator-activated receptor alpha (Homo sapiens) (Q07869 whole entry, looked up, the tested form may be a part): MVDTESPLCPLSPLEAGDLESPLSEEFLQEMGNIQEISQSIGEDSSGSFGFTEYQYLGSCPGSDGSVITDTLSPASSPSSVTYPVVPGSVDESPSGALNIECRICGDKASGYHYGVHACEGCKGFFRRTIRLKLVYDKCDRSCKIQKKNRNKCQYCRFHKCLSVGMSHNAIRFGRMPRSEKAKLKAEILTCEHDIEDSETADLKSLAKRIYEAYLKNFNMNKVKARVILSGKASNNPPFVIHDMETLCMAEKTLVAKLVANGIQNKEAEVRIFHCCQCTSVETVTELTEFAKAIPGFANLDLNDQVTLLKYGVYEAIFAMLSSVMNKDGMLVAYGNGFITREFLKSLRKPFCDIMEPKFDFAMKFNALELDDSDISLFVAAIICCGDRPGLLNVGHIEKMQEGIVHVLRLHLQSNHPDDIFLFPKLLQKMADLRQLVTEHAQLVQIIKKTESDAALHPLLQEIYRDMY
Chain of Nuclear receptor subfamily 1 group I member 2 (Rattus norvegicus) (Q9R1A7 whole entry, looked up): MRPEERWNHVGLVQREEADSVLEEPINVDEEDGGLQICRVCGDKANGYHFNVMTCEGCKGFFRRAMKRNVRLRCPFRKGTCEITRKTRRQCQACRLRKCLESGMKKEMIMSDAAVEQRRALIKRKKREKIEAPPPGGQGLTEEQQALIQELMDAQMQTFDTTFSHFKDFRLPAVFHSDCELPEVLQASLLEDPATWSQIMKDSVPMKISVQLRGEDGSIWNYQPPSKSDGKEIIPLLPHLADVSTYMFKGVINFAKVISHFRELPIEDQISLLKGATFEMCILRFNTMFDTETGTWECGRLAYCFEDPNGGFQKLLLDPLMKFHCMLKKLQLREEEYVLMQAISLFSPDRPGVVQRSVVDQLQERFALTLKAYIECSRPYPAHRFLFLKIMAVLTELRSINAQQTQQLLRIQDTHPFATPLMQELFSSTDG
Chain of Peroxisome proliferator-activated receptor gamma (Homo sapiens) (P37231 whole entry, looked up): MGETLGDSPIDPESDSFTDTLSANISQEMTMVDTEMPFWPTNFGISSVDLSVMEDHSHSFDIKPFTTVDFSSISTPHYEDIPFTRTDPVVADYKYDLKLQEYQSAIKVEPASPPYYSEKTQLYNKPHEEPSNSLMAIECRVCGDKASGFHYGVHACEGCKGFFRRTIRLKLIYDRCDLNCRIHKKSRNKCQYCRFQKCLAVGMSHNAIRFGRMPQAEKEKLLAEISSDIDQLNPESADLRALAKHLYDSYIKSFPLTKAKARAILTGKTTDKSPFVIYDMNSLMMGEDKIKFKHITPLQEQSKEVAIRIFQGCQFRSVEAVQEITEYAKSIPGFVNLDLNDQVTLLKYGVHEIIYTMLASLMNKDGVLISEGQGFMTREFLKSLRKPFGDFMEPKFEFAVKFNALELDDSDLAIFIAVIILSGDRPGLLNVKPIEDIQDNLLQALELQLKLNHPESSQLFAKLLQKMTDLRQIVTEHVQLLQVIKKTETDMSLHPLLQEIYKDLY
Chain of Estrogen receptor (Homo sapiens) (P03372 whole entry, looked up): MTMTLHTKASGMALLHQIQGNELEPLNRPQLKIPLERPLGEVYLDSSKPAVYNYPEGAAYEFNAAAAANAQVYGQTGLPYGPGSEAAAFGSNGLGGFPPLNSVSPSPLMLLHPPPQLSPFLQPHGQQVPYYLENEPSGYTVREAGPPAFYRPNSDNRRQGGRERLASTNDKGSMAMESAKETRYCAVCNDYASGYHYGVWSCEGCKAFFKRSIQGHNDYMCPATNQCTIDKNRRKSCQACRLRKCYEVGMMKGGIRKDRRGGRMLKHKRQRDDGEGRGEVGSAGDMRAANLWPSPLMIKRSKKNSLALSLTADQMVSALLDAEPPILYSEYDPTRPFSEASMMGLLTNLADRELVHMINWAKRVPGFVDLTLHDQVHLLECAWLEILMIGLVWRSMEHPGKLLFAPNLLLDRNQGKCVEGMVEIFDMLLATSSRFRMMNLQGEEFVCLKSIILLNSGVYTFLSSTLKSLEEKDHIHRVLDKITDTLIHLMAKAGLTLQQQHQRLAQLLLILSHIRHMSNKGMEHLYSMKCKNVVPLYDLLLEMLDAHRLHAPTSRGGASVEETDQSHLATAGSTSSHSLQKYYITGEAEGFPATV
Chain of Retinoic acid receptor RXR-alpha (Homo sapiens) (P19793 whole entry, looked up): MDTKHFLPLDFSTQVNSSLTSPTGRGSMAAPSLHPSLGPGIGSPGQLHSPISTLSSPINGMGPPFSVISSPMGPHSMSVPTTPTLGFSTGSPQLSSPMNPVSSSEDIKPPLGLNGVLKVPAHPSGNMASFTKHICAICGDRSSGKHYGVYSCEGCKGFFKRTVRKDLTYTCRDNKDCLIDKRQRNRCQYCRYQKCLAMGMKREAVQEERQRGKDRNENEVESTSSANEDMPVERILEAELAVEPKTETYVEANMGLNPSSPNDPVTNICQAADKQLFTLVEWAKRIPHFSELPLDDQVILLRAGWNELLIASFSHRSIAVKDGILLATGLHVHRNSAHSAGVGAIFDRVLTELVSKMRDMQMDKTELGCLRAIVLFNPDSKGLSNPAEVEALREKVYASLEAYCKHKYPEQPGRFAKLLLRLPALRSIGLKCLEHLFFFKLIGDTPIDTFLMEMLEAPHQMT
Chain of Vitamin D3 receptor (Homo sapiens) (P11473 whole entry, looked up): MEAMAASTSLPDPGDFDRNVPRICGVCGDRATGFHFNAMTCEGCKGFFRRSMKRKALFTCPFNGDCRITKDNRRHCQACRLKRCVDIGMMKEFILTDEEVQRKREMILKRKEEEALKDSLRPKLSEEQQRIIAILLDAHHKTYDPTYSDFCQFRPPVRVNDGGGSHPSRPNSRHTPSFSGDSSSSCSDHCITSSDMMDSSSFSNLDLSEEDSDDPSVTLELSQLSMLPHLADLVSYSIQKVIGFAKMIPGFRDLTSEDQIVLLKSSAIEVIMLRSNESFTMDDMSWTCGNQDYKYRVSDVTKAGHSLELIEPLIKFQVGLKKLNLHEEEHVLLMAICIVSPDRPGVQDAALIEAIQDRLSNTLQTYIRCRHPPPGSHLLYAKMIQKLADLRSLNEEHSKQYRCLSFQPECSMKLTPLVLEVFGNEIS
Chain of Thyroid hormone receptor beta (Homo sapiens) (P10828 whole entry, looked up): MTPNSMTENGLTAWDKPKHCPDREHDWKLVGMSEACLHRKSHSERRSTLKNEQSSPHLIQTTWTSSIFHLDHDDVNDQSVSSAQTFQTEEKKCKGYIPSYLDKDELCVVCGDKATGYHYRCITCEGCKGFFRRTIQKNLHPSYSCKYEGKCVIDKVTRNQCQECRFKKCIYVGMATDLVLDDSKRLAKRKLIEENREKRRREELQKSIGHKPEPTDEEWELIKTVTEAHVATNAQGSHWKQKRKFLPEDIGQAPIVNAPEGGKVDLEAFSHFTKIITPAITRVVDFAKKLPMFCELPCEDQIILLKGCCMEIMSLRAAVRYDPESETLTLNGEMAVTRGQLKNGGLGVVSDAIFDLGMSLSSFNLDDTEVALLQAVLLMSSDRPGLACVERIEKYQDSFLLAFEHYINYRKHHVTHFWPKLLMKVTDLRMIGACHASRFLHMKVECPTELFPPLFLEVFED

Row | Compound | Potency [1] | Potency [2] | max response [3] [%] | max response [4] | activity change % (negative = inhibition) [5] | activation [6] | activation [7] | max response [8] | max response [9] | max response [10] | Potency [11] | max response [12] | outcome [13] | max response [14] [%] | Potency [15] | Potency [16] | outcome [17] | Potency [18] | outcome [19] | max response [20] [%]
1 | CCN(Cc1cccc(S(=O)(=O)O)c1)c1ccc(C(=C2C=CC(=[N+](CC)Cc3cccc(S(=O)(=O)[O-])c3)C=C2)c2ccccc2)cc1 | inactive | inactive | 16.5 | 8.46% (inactive) | -4.54% (inactive) | -2.82% (inactive) | -1.94% (inactive) | -3.93% (inactive) | -9.88% (inactive) | -13.6% (inactive) | inactive | -0.0295% (inactive) | inactive | – | – | – | – | – | – | –
2 | Cc1ccc(S(=O)(=O)C(I)I)cc1 | inactive | – | – | – | – | 4.66% (inactive) | -11.1% (inactive) | – | – | – | – | – | inactive | -69.8 | inactive | inactive | – | – | – | –
3 | C=C[Si](C)(C)O[Si](C)(C)C=C | inactive | inactive | -11.2 | -0.957% (inactive) | 3.28% (inactive) | – | -1.78% (inactive) | -1.71% (inactive) | -2.71% (inactive) | -5.1% (inactive) | inactive | 0.719% (inactive) | inactive | 11.5 | inactive | inactive | inactive | inactive | inactive | –
4 | O=C1CCCCCCCCCCC1 | inactive | inactive | -10.4 | 4.14% (inactive) | 4.81% (inactive) | -4.42% (inactive) | 0.997% (inactive) | -0.988% (inactive) | -14.8% (inactive) | -4.39% (inactive) | inactive | 0.58% (inactive) | inactive | -19.7 | inactive | inactive | inactive | inactive | – | 31.3
5 | C=CCCCCCCCCCCCC | – | inactive | -3.7 | 10.9% (inactive) | – | -3% (inactive) | 0.249% (inactive) | – | 1.55% (inactive) | 5.27% (inactive) | inactive | 1.46% (inactive) | inactive | -6.65 | inactive | inactive | inactive | inactive | inactive | 14.9
6 | C=CC(=O)OCC(C)OCC(C)OCC(C)OC(=O)C=C (configuration not stated) | inactive | inactive | -20.7 | 10.6% (inactive) | 0.874% (inactive) | 0.712% (inactive) | -0.0895% (inactive) | -2.39% (inactive) | -8.01% (inactive) | -1.74% (inactive) | inactive | -2.64% (inactive) | inactive | -8.39 | inactive | inactive | – | inactive | inactive | 41.6
7 | CC/C=C/CCCCCCCCCCOC(C)=O | inactive | inactive | – | – | 4.15% (inactive) | – | -0.59% (inactive) | -1.44% (inactive) | -0.636% (inactive) | -7.88% (inactive) | inactive | 3.81% (inactive) | inactive | -22.5 | inactive | inactive | inactive | inactive | inactive | 25.9
8 | Cc1nn(C)c(Oc2ccccc2)c1/C=N/OCc1ccc(C(=O)OC(C)(C)C)cc1 | inactive | inactive | – | – | -18.8% (inactive) | – | – | 2.08% (inactive) | – | – | inactive | – | inactive | -10.3 | inactive | inactive | – | – | – | –
9 | C[Si]1(C)O[Si](C)(C)O[Si](C)(C)O[Si](C)(C)O1 | inactive | inactive | 1.41 | 6.05% (inactive) | 11% (inactive) | -2.06% (inactive) | -0.142% (inactive) | -0.153% (inactive) | 2.58% (inactive) | 0.965% (inactive) | inactive | 3.43% (inactive) | inactive | – | – | inactive | – | inactive | inactive | 8.31
10 | CCCCC/C=C\C/C=C\CCCCCCCC(=O)OC | inactive | inactive | 7.06 | – | -14.4% (inactive) | -2.82% (inactive) | 1.77% (inactive) | -0.289% (inactive) | -4.45% (inactive) | -12.5% (inactive) | inactive | -0.654% (inactive) | inactive | -7.14 | inactive | inactive | inactive | inactive | – | 10.1
11 | O=C=NCCCCCCN=C=O | inactive | inactive | -6.96 | -6.2% (inactive) | – | – | -0.825% (inactive) | – | -0.323% (inactive) | -9.94% (inactive) | inactive | -0.542% (inactive) | inactive | -10.7 | inactive | inactive | inactive | inactive | inactive | 15.2
12 | O=c1n(CCO)c(=O)n(CCO)c(=O)n1CCO | inactive | inactive | -6.53 | 2.33% (inactive) | – | 3.11% (inactive) | 0.674% (inactive) | – | -11.6% (inactive) | -6.36% (inactive) | inactive | -0.84% (inactive) | – | -13.7 | inactive | – | inactive | – | inactive | 3.67
13 | CO[Si](OC)(OC)c1ccccc1 | inactive | inactive | -3.5 | -6.99% (inactive) | – | -3.17% (inactive) | 1.89% (inactive) | -1.36% (inactive) | -0.0462% (inactive) | -0.551% (inactive) | inactive | -6.78% (inactive) | inactive | -13.7 | inactive | inactive | inactive | inactive | inactive | 44.5
14 | CC(=O)CC(=O)Nc1ccc(C)cc1C | – | inactive | – | – | – | -5.45% (inactive) | 0.555% (inactive) | -1.32% (inactive) | -2.61% (inactive) | -7.21% (inactive) | inactive | -1.86% (inactive) | inactive | – | – | inactive | inactive | inactive | – | –
